Screening results (PubChem BioAssay)
Marburg entry inh: blocks Marburg virus binding to or entry into cells. Marburg virus pseudotyped entry inhibition, cell reporter. Potency, µM (series often up to 37.8 µM), without a hit: at the highest dose activity change, negative = inhibition, usual class: inhibitors. 300,000 compounds, 1.8% hits. AID 540276; calls by dose curve; tested in HEK293 cells; further: potency means the concentration at half of the fitted maximal effect
FMDV inh: foot and mouth disease virus antiviral activity; 410,000 compounds, 1.2% hits; FMDV antiviral cell-based qHTS; Potency, µM (top dose mostly 57.9 µM), without a hit: top-dose activity change, negative = inhibition, most hits filed as inhibitors; calls by dose curve; tested in HEK293T cells; further: read-out not given here; potency means the concentration at half of the fitted maximal effect; nearly all actives have a fitted effect of over 45% in size
VACV Venus inh: vaccinia inhibition (Venus reporter). Vaccinia virus Venus reporter expression, fluorescence. Potency, µM (titrated, usually from 36.5 µM), without a hit: at the highest dose activity change, negative = inhibition, hits mostly inhibitors. AID 720580. 330,000 compounds, 0.46% hits; calls by dose curve; tested in A549 cells; further: potency means the concentration at half of the fitted maximal effect; nearly all actives have a fitted effect of over 30% in size
VACV mCherry inh: inhibitors of vaccinia virus infection (mCherry reporter signal); Vaccinia virus mCherry reporter infection, fluorescence; Potency, µM (doses to about 36.5 µM), for the others: at the top dose activity change, negative = inhibition, usual class: inhibitors; 310,000 compounds, 0.63% hits; AID 720579; calls by dose curve; tested in A549 cells; further: potency means the concentration at half of the fitted maximal effect; nearly all actives have a fitted effect of over 35% in size
LASV entry inh: blocks Lassa virus binding to or entry into cells; Lassa virus pseudotype entry inhibition, cell reporter; Potency, µM (doses to about 37.9 µM), without a hit: at the top dose activity change, negative = inhibition, hits mostly inhibitors; 300,000 compounds, 1.2% hits; calls by dose curve; tested in HEK293 cells; further: potency means the concentration at half of the fitted maximal effect; nearly all actives have a fitted effect of over 50% in size
HCMV antiviral: inhibitors of human cytomegalovirus; HFF cells, HCMV-luciferase reporter, 72 h; stronger effect = lower value; activity change, negative = inhibition, % at 57.5 µM; 410,000 compounds, 4.5% hits; AID 1259415; in the data active means activity change below about -60%; inconclusive means no clear call, values can overlap the other calls; inactive means above about -39%
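Two compound doses tested in HFFs infected with HCMV-luciferase, MOI 1 PFU/cell, 72 h at 37C. Lysate luminescence read with OneGlo; data normalized against buffer-only and 10uM Salinomycin inhibitor controls.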
The depositor's hits bear a star; i = inactive; ? = inconclusive; . = no result shown; + = active, no number; [ ] = dose if it differs, or a comment. Shown are actives, neighbours in structure and some others; about 6.5% of the full set was active somewhere. On the % scale 0 is the no-effect control and ±100 the full control effect.

SMILES	Marburg entry inh	FMDV inh	VACV Venus inh	VACV mCherry inh	LASV entry inh	HCMV antiviral
CCOC(=O)N(C)[C@H]1C[C@H]2c3[nH]c4ccccc4c3CCN2C[C@H]1[C@H](C)O	.	-14%	-6%	4%	.	21
CCC1Sc2ccc(S(=O)(=O)Nc3ccc(OC)cc3)cc2NC1=O (stereo not drawn)	.	1%	.	.	.	-11
CCOC(=O)c1c(NC(=O)C2c3ccccc3Oc3ccccc32)sc(C(C)=O)c1C	?	.	-12%	-24%	?	-82*
c1cc2c3c(cccc3c1)C(N1CCOCC1)=N2	19%[14.2 µM]	-17%	2%	9%	?	24
CCC(Oc1ccc(F)cc1)C(=O)Nc1cc(-c2ccc(C)cc2)no1 (stereo not drawn)	-11%[46.1 µM]	-3%	-13%	-13%	4%[46.1 µM]	32
COC(=O)C(NC(=O)c1ccc(F)cc1)(Nc1ncc(S(=O)(=O)c2ccc([N+](=O)[O-])cc2)s1)C(F)(F)F (stereo not drawn)	?	13µM*	?	11µM*	?	-1
S=C(NCc1ccco1)N/N=C/c1ccc(Cl)cc1	-10%	4%	-19%	?	4.6µM*	0
O=C(Nc1nnc(C2CC2)o1)c1ccc(S(=O)(=O)N2CCCCC2)cc1	-23%[46.1 µM]	3%	-3%	?	-7%[46.1 µM]	-61*
N#CC1=C(SCC(N)=O)NC2=C(C(=O)c3ccccc32)C1c1ccc(Cl)cc1 (stereo not drawn)	?	-15%	.	.	-30%	-60*
Cc1[nH]n(-c2ccccc2)c(=O)c1/C=N/NC(=O)c1cccc(F)c1	.	-6%	.	.	.	-98*
CCCc1c(NC(=O)Nc2ccc(Cl)cc2Cl)cnn1-c1ccccc1	0.89µM*	0%	-8%	?	?	?
O=S(=O)(c1ccc(NC(=S)NC23CC4CC(CC(C4)C2)C3)cc1)N1CCCCC1	.	-28%	?	-25%	.	-90*
O=C(Cn1ncc2c3ccccc3n(Cc3ccc(Cl)cc3)c2c1=O)NCCCN1CCCC1=O	.	-15%	.	.	.	1
CC(C)CNC(=S)NC1CC2CCC(C1)N2Cc1ccccc1 (stereo not drawn)	0.65µM*	.	-21%	-20%	-14%	0
COC(=O)c1ccc(Cl)c(NC(=O)Cc2ccccc2[N+](=O)[O-])c1	-20%	-2%	0%	-12%	-13%	-72*
Nc1ccc(S(=O)(=O)Nc2nccc(/C=C/c3cccc(Br)c3)n2)cc1	?	-20%	-13%	-30%	?	-73*
O=C(Nc1ccccc1C(=O)OCc1cc(=O)n2c3c(sc2n1)CCCC3)c1ccccc1	.	-25%	-11%	i	-3%[46.1 µM]	-83*
CC(=O)NC(=C(Cl)Cl)S(=O)(=O)c1ccccc1	10µM*	22µM*	8.9µM*	7.9µM*	?	-99*
CN1OC(C)(CC(=O)NCc2ccccc2F)N=C1c1ccccc1Cl (stereo not drawn)	.	.	.	.	.	1
O=C1CN(C(=O)COC(=O)CNC(=O)c2ccc(Br)o2)c2ccccc2N1	1%[46.1 µM]	-5%	-16%	-5%	2%[46.1 µM]	25
O=C(O)CSc1nc2ccc(NC(=O)COc3ccc(Cl)cc3)cc2s1	4%[46.1 µM]	-3%	-6%[7.34 µM]	-10%[7.34 µM]	1%[46.1 µM]	50
CCC1C(=O)C[C@H]2CCN3C(=O)CCCC1C23 (stereo partly drawn)	.	0%	-3%	i	.	3
CCOC(=O)C1=C(C)N=C2SC(C)C(=O)N2C1c1ccc(C(=O)OC)cc1 (stereo not drawn)	13%	-15%	-5%	-15%	24%	47
Cc1ccc(S(=O)(=O)CCSc2n[nH]c(=O)n2-c2ccccc2)cc1	-5%	-25%	2µM*	2µM*	14%	?
COc1ccc(/C=C/C(=O)C(C(N)=O)=C2SCCS2)cc1	-28%	15%	-14%	?	-8%	-101*
SMILES	Marburg entry inh	FMDV inh	VACV Venus inh	VACV mCherry inh	LASV entry inh	HCMV antiviral
C[C@H]1CN([C@@H](C)CO)C(=O)Cc2cc(NC(=O)CCC(F)(F)F)ccc2O[C@H]1CN(C)Cc1ccc(-c2ccccc2)cc1	.	-25%	?	11µM*	.	99
C=N[C@@H](C(=O)N[C@@H]1C(=O)N2[C@@H]1SC(C)(C)[C@@H]2C(=O)O)c1ccccc1	.	6%	-8%	-9%	.	.
Clc1cccc(CNc2cc(-c3ccccc3)nc3nncn23)c1	?	?	-25%	-4%	?	-62*
CCOc1ccc(NC(=O)Nc2nnc(N3CCCCC3C)s2)cc1 (stereo not drawn)	?	?	-13%	-12%	-24%[46.1 µM]	-7
Cc1ccc(CCNC(=O)c2ccc(CSCc3ccc(C)cc3)o2)cc1	.	?	-18%	i	-21%[46.1 µM]	-27
O=C(COc1ccccc1Cl)Nc1cc(-c2ccccc2F)nn1-c1ccccc1	.	0%	-25%	-22%	6%[46.1 µM]	6
O=C1Nc2ccc(I)cc2/C1=C/c1cc(Br)c(O)c(Br)c1	?	-19%	-12%	i	0%	.
CCOC(=O)c1nc(SC)n(C)c1C(=O)OCC	2%[46.1 µM]	-1%	-10%	i	0%	-9
Cc1cccc(C)c1NC(=O)C1(C)CSCC(=O)N1Cc1ccco1 (stereo not drawn)	.	-1%	12%	i	.	-9
CC1CCN(C(=O)CCN2C(=O)/C(=C/c3cccs3)SC2=S)CC1	?	-11%	-26%	?	5.6µM*	6
C/C(=N\NC(=O)c1ccc(Cl)c(Cl)c1)c1ccccn1	?	15%	?	1.3µM*	5.6µM*	-99*
C[C@H]1COC(=O)[C@@H](NC(=O)OCC2c3ccccc3-c3ccccc32)C/C=C\C[C@H](CC(=O)NCCO)C(=O)N1	.	-8%	-15%	i	.	-35
Cc1nc(Nc2ccc3c(c2)OCO3)c2oc3ccccc3c2n1	39%	23%	.	.	3%	14
C=CCOC(=O)C(C(C)=O)[C@@H](NC(=O)OC)c1cccs1 (stereo partly drawn)	-6%[14.2 µM]	.	.	.	.	.
CCNC(=O)CSC1=N/C(=C\c2ccc(O)c(OCC)c2)C(=O)N1c1ccc(OC(F)F)cc1	9%[46.1 µM]	12%	45%	-8%	-8%[46.1 µM]	-70*
COc1ccc(CCNC(=O)c2ccc(Nc3nc4ccccc4n4nnnc34)cc2)cc1OC	?	?	-21%	-29%	-11%[46.1 µM]	-114*
O=C(NN=Cc1ccc(N(CCCl)CCCl)cc1)c1cccnc1	5.6µM*	12%	-4%	-16%	?	-4
CN1CCN(c2nccc3[nH]c(-c4cccc(F)c4)nc23)CC1	.	.	.	.	.	-2
O=C(Nc1ccccc1C(=O)OCc1cc(=O)n2c3c(sc2n1)CCCC3)c1ccc(Cl)cc1	.	-12%	-16%	-4%	?	?
COC(=O)c1cc(NC(=O)Nc2cccc(Cl)c2)ccc1Cl	?	.	?	?	?	-99*
COc1ccc(-c2cc(NC=O)c3ncc(-c4cccc(C(=O)NCCN(C)C)c4)n3c2)cc1	.	-5%	-16%	9%	.	-66*
Cc1cc(=O)n2nc(N3CCC(C(=O)NCCCOC(C)C)CC3)sc2n1	11%[46.1 µM]	-9%	3%	-6%	29%[46.1 µM]	1
CC(C)C[C@H](NC(=O)c1nc[nH]c1C(=O)NC(c1ccccc1)c1ccccc1)C(=O)OC(C)(C)C	.	-19%	?	?	.	-63*
O=C(O)c1ccccc1-c1oc2cc(O)ccc2c(=O)c1Oc1ccccc1	.	0%	.	.	.	.
COc1ccccc1NC(=O)COc1ccccc1C(=O)Nc1ccccc1	?	-22%	2%	-12%	-1%	-93*
